Bioassay records (PubChem)
This is a sample that favours compounds with a hit; in the whole collection about 2.4% have one here.
CHT block: inhibitors of human choline transporter CHT | High affinity choline transporter 1 (Homo sapiens), Q9GZV3 | CHT-expressing cells, membrane potential dye, choline response; stronger effect = lower value | B-score at 10 µM | actives 0.86% (n = 310,000) | AID 488975, 2010;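 active means B-score over 3 SD under the library average, and starting fluorescence ratio not unusually high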;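 further: choline stimulus applied at its EC90 after an EC20 pre-addition; B-score computed on integrated fluorescence ratio after choline addition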
TMEM16A act: TMEM16A chloride channel activators or potentiators, primary screen, cell-based, HTS; Anoctamin-1 (Mus musculus), Q8BHY3; HEK293 TMEM16A/YFP-H148Q/I152L, iodide quench fluorescence; stronger effect = lower value; B-score at 10 µM; actives 0.3% (n = 340,000);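 active means fluorescence-ratio B-score plate-corrected deviation score at least 3 library SD below zero, with starting fluorescence score within 5 deviations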;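 further: channel opened by trigger with iodide after compound preincubation; score built on the fluorescence ratio of max minus min over baseline; more negative score means more quench and so TMEM16A activation or potentiation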
CHT allo act: CHT positive allosteric modulators, primary screen, cell-based, membrane potential dye, choline EC20; B-score at 10 µM; AID 488977, 2010; CHT-expressing cells; stronger effect = higher value; LV-AA mutant CHT in HEK293 cells; actives 0.49% (n = 310,000); High affinity choline transporter 1 (Homo sapiens), Q9GZV3;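 active means initial fluorescence not abnormally high and integrated response B-score, plate-corrected, over 3 SD above library mean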
ANO1 block: TMEM16A chloride channel inhibitors, primary screen, cell-based, HTS. actives 1.2% (n = 310,000). HEK293 TMEM16A/YFP iodide influx fluorescence, ionomycin. normalized B-score (activity score, 25-100; higher = stronger inhibition) at 10 µM. AID 588511, 2011;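 active means ratio plate-corrected score three or more library SD toward inhibition, starting fluorescence score within five deviations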;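 further: score derived from kinetic fluorescence span divided by baseline fluorescence per well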
CHT act confirm: CHT activators, confirmation, cell-based, membrane potential dye, duplicate. CHT-expressing cells, membrane potential dye fluorescence (FDSS); % of choline EC20–EC90 response window; HEK293 expressing CHT LV-AA mutant; choline added at its EC20. actives 91% (n = 2,500). AID 504833, 2011. shares compounds with CHT allo act. activation, % at 10 µM;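 active means primary screen active, with duplicate mean activation above negative control mean plus 3 SD, cut at about 11% in these data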
HEK293 MP dye: membrane potential response in parental HEK293 cells, counter-screen for CHT activator project, cell-based, membrane potential dye. ratio readout change at 10 µM, hits read low. membrane potential dye fluorescence (FDSS); measured after EC20 choline addition. shares compounds with CHT allo act. actives 62% (n = 2,500);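 active means duplicate-averaged ratio beyond 3 SD from buffer wells, up or down, though filed actives are nearly all decreases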
An asterisk follows results filed as active; i = inactive; · = no result shown.

SMILES	CHT block	TMEM16A act	CHT allo act	ANO1 block	CHT act confirm	HEK293 MP dye
Cc1ccc(F)cc1NC(=O)N1CCN(c2ccnc3cc(Cl)ccc23)CC1	i	i	i	i	·	·
COC(=O)c1ccc(-c2nc(O)c3cnccn23)cc1	i	i	i	i	23*	-37*
COc1ccc(CCNCc2ccc(OCc3ccc(Cl)nc3)c(OC)c2)cc1OC	i	i	7.8*	i	37*	i
CC(C)CC(c1nnnn1C(C)C)N1CCN(C(=O)c2ccco2)CC1 (stereo unspecified)	i	i	i	i	·	·
CCCCc1c(CCC)c(=N)c2ccccc2n1C	i	i	9.4*	i	65*	-26*
CC(Sc1nnc(-c2ccc(Cl)cc2Cl)n1Cc1ccccc1)C(=O)Nc1nccs1 (stereo unspecified)	i	i	7.1*	i	35*	i
CCCN(CC(=O)Nc1ccccc1Br)CC(=O)Nc1ccc(F)c(F)c1F	i	i	i	i	18*	i
Cc1ccc(CNC(=O)CSCc2ccccc2)cc1	i	i	i	i	·	·
COc1cc(NC(=O)c2c(-c3ccccc3Cl)noc2C)c2ncccc2c1	i	i	7.8*	i	8	i
CC1(c2ccccc2)NC(=O)N(CC(=O)Nc2ccc3c(c2)OCO3)C1=O (stereo unspecified)	i	i	i	i	·	·
Cc1ccn2c(Nc3ccc4c(c3)OCO4)c(-c3ccccn3)nc2c1	i	i	6.3*	i	51*	i
Nc1ccc(CSc2ccc(Cl)cc2)c(Cl)c1	·	i	·	·	·	·
CC(C)N1CCc2c(sc(N)c2C#N)C1	i	i	6.4*	i	43*	-36*
CCCC(=O)N1c2ccccc2C(=C2SC(C(=O)OC)=C(C(=O)OC)S2)C(=S)C1(C)C	i	i	i	i	20*	i
CCN(CC)/C(=N\S(=O)(=O)c1ccccc1C)c1ccccc1	i	i	i	i	·	·
Cc1c(C)c2ccc(OCc3ccc(C(=O)O)o3)c(C)c2oc1=O	i	i	7.8*	i	30*	-40*
COC(=O)Cn1c(C(F)(F)F)nc2ccccc21	i	i	i	i	·	·
CC(NC(=O)CCN1N=C(c2ccccc2)CCC1=O)c1ccc2c(c1)OCCO2 (stereo unspecified)	i	·	i	i	·	·
N#C/C(=C/c1ccc(F)cc1)S(=O)(=O)c1ccccc1	i	i	i	i	·	·
O=C(NCc1cccnc1)C1CCN(S(=O)(=O)c2cccc(C(F)(F)F)c2)CC1	·	i	·	·	·	·
Cc1cc(-n2c(C)c3c(C)nnc(C)c3c2C)ccc1N	i	i	6.7*	i	38*	-22*
COc1ccc(CNCCC(c2ccc(OC)cc2)c2ccccc2OC)cc1 (stereo unspecified)	i	i	7.8*	i	17*	i
COc1ccc(-c2nnn(CC(=O)NC(=O)NC3CCCCC3)n2)cc1OC	·	i	·	·	·	·
CCOc1ccccc1NC(=O)CN1CCC(NC(=O)Nc2ccccc2)CC1	i	i	i	i	·	·
Fc1ccc(C(c2nnnn2Cc2ccco2)N2CCN(C3CCCCC3)CC2)cc1 (stereo unspecified)	i	i	i	i	31*	i
SMILES	CHT block	TMEM16A act	CHT allo act	ANO1 block	CHT act confirm	HEK293 MP dye
COc1cc(-c2nc3ccccn3c2NCC2CCCO2)ccc1O (stereo unspecified)	i	i	i	i	44*	-47*
NCCc1ccc(O)c(O)c1	i	i	i	i	·	·
O=C(COc1ncnc2ccccc12)NCC1CCCO1 (stereo unspecified)	i	i	i	i	·	·
O=C(NCC(c1ccco1)N1CCOCC1)c1c(F)cccc1F (stereo unspecified)	i	i	i	i	·	·
COc1ccc(-c2nc3ccccc3n2Cc2ccc(C)cc2)cc1	i	i	i	i	·	·
COC(=O)CC/C(O)=C1\C(=O)CC(C)(C)CC1=Nc1ccccc1OC	i	i	i	i	·	·
O=C(NN1CCOCC1)c1ccccc1Br	i	i	i	i	·	·
CCN1CCN(c2cc3c(cc2F)c(=O)c(S(=O)(=O)c2ccccc2)cn3C)CC1	i	i	8.4*	i	77*	-99*
COc1cc(NC(=O)C[n+]2ccc(C(=O)c3ccccc3)cc2)cc(OC)c1	·	i	·	·	·	·
COc1ccc(Cn2c(-c3ccc(C)cc3)c[n+]3ccccc23)cc1	i	i	11*	i	62*	-51*
Cc1cc(C)c(/C=N/NC(N)=O)c(C)c1/C=N/NC(N)=O	i	i	6.4*	i	47*	-62*
Cc1ccc(/C=C/C(=O)NCCc2ccccc2)o1	i	i	i	i	·	·
O=C(NC1CC2CCC(C1)N2Cc1ccco1)c1ccccc1 (stereo unspecified)	i	i	7.7*	i	2	i
CCOC(=O)c1sc(=S)n(-c2ccc(OC)cc2)c1N	i	i	i	i	13*	i
O=C(CN1CCC(C(=O)c2ccc(F)cc2)CC1)Nc1ccccc1	i	i	i	i	·	·
Cc1ccc([N+](=O)[O-])c(OCCN2C(=O)NC(C)(C)C2=O)c1	i	i	i	i	·	·
N=c1c2c(ncn1Cc1ccco1)Oc1ccc3ccccc3c1C2c1ccccc1 (stereo unspecified)	i	i	i	i	·	·
Cc1c(Cl)cccc1NC(=O)COC(=O)c1c2c(nc3ccccc13)CCN(Cc1ccccc1)C2	i	i	i	i	21*	i
CCCC(CCC)C(=O)Nc1ccc2c(c1)N(C(=O)CCN1CCN(C)CC1)c1ccccc1CC2	i	i	6.8*	i	19*	i
CC[n+]1c(/C=C/N(C)c2ccccc2)oc2ccccc21	i	i	i	i	52*	-30*
